# Fam108B counter: mouse Fam108B serine hydrolase inhibitors, primary screen, counter-screen for RBBP9 inhibitor project, biochemical, fluorescence polarization. recombinant Fam108B, FP-Rh probe fluorescence polarization. inhibition, % at 9.51 µM. 0.33% of 300,000 active;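 active means inhibition above the screen mean inhibition plus 3 SD, computed separately per campaign, cut at about 18% in these data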;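 further: inhibitors lower polarization as less probe binds the enzyme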
# PAFAH2 FP inh: PAFAH2 enzyme inhibitors, primary screen, biochemical, fluorescence polarization, human. Platelet-activating factor acetylhydrolase 2, cytoplasmic (Homo sapiens), Q99487. recombinant PAFAH2, FP-rhodamine activity probe. inhibition, % at 3.39 µM. 0.99% of 340,000 active;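 active means inhibition above the mean over all tested compounds plus 3 SD, cut at about 30% in these data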;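 further: inhibitors block probe labeling of enzyme so polarization drops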
# pPAFAH inh: pPAFAH enzyme inhibitors, primary screen, biochemical, fluorescence polarization, human; Platelet-activating factor acetylhydrolase (Homo sapiens), Q13093; recombinant pPAFAH, FP-rhodamine probe fluorescence polarization; inhibition, % at 3.39 µM; 1.5% of 330,000 active; AID 463082, 2010;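 active means inhibition above the mean inhibition across the screen plus 3 SD, cut at about 25% in these data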;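 further: inhibitors block binding of the rhodamine activity-based probe so polarization drops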
# PAFAH1B3 FP inh: PAFAH1B3 enzyme inhibitors, primary screen, biochemical, fluorescence polarization, human | inhibition, % at 3.39 µM | recombinant PAFAH1B3, FP-rhodamine probe | 0.28% of 340,000 active;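 active means inhibition above the screen-wide average of all tested compounds plus 3 SD, cut at about 25% in these data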
# Target sequence (Q15102 whole entry, looked up): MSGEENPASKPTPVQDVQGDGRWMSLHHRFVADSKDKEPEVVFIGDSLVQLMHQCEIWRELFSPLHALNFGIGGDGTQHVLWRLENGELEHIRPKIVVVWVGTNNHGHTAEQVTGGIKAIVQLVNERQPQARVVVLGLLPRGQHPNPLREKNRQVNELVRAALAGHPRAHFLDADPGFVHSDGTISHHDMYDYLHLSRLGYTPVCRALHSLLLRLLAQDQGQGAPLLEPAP
# PAFAH1B2 inh: PAFAH1B2 enzyme inhibitors, primary screen, biochemical, fluorescence polarization, human; Platelet-activating factor acetylhydrolase IB subunit alpha2 (Homo sapiens), P68402; recombinant PAFAH1B2, FP-rhodamine activity probe; inhibition, % at 3.39 µM; 1.2% of 340,000 active;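 active means inhibition above the mean of all tested compounds plus 3 SD, cut at about 24% in these data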
# PME-1 primary: PME-1 inhibitors via competitive probe labeling, primary screen, biochemical, fluorescence polarization, FP-Rh probe, HTS; Protein phosphatase methylesterase 1 (Homo sapiens), Q9Y570; recombinant PME-1; inhibition, % at 5.9 µM; 0.53% of 320,000 active; AID 2130, 2009;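 active means inhibition above the campaign mean of all compounds plus 3 SD, cut at about 26% in these data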;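 further: competitive labeling of PME-1 active site by serine hydrolase directed probe; inhibitors block probe labeling so polarization falls and inhibition rises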
# Hits are given with their value; i = inactive; nt = no result given. This is a sample that favours compounds with a hit; in the whole collection about 2.9% have one here.
SMILES,Fam108B counter,PAFAH2 FP inh,pPAFAH inh,PAFAH1B3 FP inh,PAFAH1B2 inh,PME-1 primary
O=C(Nc1ccc(-c2csc(Nc3ccccc3)n2)cc1)c1ccccc1,i,i,i,i,i,i
COc1ccc(S(=O)(=O)N2CCOCC2)cc1NC(=O)Cc1cccs1,nt,i,i,i,i,i
COc1ccc(C)cc1NC(=O)CCS(=O)(=O)c1ccc2c(c1)oc(=O)n2C,i,i,i,i,i,i
CCN1CCN(c2ccc(S(=O)(=O)N3CCCCC3)cc2NC(=O)/C=C/c2cc(OC)ccc2OC)CC1,i,i,26,i,i,i
CC(C)c1ccc(NS(=O)(=O)c2ccc(N3C(=O)CCC3=O)cc2)cc1,i,i,29,i,i,i
Cn1nc(C#N)c(=O)[nH]c1=O,nt,i,nt,i,i,nt
COc1ccc(NC(=S)Nc2ccc3nc(C)c(C)nc3c2)cc1,i,i,i,i,i,i
CCOc1ccc(OCCC(=O)OCC(=O)Nc2cc(C)nn2-c2ccccc2)cc1,i,i,i,i,i,i
COc1cc(C2c3c(c(C)c(C)oc3=O)Oc3c(C)c(C)oc(=O)c32)ccc1OS(=O)(=O)c1ccc(C)cc1,nt,i,i,i,i,i
Nc1cccc(C2=Nc3cccc4cccc(c34)N2)c1,i,i,i,33,25,i
CC(=O)Nc1ccc(NC(=O)COC(=O)c2n[nH]c3ccccc23)cc1,i,i,i,i,i,i
Cc1c(Cl)cccc1NC(=O)CCN1CCN(C)CC1,i,i,i,i,i,i
Oc1cccc(/C=N/Nc2cc(N3CCCC3)nc(N3CCCC3)n2)c1,i,i,i,i,i,31
Cc1ncc(CSc2nccc(=O)[nH]2)c(CO)c1O,i,i,i,i,i,i
CC1(OC(=O)C2CCCC2)C(=O)C=C2C=C(c3ccsc3)N(Cc3ccco3)C=C2C1=O (stereo unspecified),i,i,31.1,i,i,i
Cc1nn(-c2ccccc2)c(Cl)c1/C=N/Nc1ccc(Cl)c(C(=O)O)c1,i,i,i,i,i,i
Cc1ccccc1N/C(SCc1ccc(Cl)cc1)=C(/C#N)C(=O)NCc1ccco1,i,i,i,i,i,i
Cc1cc(C)c(NC(=O)CNC(=O)COC(=O)/C=C/c2cccs2)c(C)c1,i,i,27,i,i,i
O=C(NNC(=O)C12CC3CC(CC(C3)C1)C2)c1ccccc1O,nt,63,i,i,36,i
COc1ccc(C(=O)c2ccc([N+](=O)[O-])cc2Cl)cc1,i,nt,i,nt,nt,i
COc1ccc(C2=Nc3cccc4cccc(c34)N2)cc1,i,i,i,i,i,i
COc1ccc(-n2cc(-c3ccccc3)c3c(NCCOCCO)ncnc32)cc1,i,i,28.2,i,i,i
CSc1nnc(-c2ccco2)c(-c2ccco2)n1,i,i,31,i,i,i
O=C(O)CCN1C(=O)/C(=C\c2cccc(OCc3ccccc3)c2)SC1=S,i,i,i,i,27,i
c1ccc2c(c1)[nH]c1ccccc12,i,i,i,i,25,i
SMILES,Fam108B counter,PAFAH2 FP inh,pPAFAH inh,PAFAH1B3 FP inh,PAFAH1B2 inh,PME-1 primary
COc1ccc(C2Nc3cccc4cccc(c34)N2)cc1,i,i,i,i,i,i
CCN(C(=O)COC(=O)c1ccc(Cl)c(S(=O)(=O)N2CCCCC2)c1)C1CCS(=O)(=O)C1 (stereo unspecified),nt,i,i,i,i,nt
CCOc1cc(Br)cc(C(c2c(C(=O)O)[nH]c3ccccc23)c2c(C(=O)O)[nH]c3ccccc23)c1O,i,i,i,i,79,i
COc1cc(/C=N\NC(=O)c2ccc(Cn3cc(Br)c([N+](=O)[O-])n3)o2)cc(OC)c1O,i,i,27,i,i,i
CCCOc1ccccc1OCC(=O)N1CCN(S(=O)(=O)c2ccc(Cl)cc2)CC1,nt,i,i,i,24.9,i
Cc1ccc(-n2c3nc(=O)[nH]c(=O)c-3cc3cc([N+](=O)[O-])ccc32)cc1,i,i,i,i,i,62.9
